In ChEMBL document CHEMBL1201862, “PubChem BioAssay data set” (2004):
Among all 400,000 compounds or so, about 2,100 (0.53%) were called active. Not shown: some 14% with an inconclusive outcome. The rule behind the calls is not given here. Many of the other results were omitted from the sample, so actives are more common in it than they were.

These compounds were tested against Ataxin-2 (Homo sapiens) (UniProt Q99700) (assay: qHTS for Inhibitors of ATXN expression.).
Ataxin-2 (Homo sapiens), sequence (Q99700 whole entry): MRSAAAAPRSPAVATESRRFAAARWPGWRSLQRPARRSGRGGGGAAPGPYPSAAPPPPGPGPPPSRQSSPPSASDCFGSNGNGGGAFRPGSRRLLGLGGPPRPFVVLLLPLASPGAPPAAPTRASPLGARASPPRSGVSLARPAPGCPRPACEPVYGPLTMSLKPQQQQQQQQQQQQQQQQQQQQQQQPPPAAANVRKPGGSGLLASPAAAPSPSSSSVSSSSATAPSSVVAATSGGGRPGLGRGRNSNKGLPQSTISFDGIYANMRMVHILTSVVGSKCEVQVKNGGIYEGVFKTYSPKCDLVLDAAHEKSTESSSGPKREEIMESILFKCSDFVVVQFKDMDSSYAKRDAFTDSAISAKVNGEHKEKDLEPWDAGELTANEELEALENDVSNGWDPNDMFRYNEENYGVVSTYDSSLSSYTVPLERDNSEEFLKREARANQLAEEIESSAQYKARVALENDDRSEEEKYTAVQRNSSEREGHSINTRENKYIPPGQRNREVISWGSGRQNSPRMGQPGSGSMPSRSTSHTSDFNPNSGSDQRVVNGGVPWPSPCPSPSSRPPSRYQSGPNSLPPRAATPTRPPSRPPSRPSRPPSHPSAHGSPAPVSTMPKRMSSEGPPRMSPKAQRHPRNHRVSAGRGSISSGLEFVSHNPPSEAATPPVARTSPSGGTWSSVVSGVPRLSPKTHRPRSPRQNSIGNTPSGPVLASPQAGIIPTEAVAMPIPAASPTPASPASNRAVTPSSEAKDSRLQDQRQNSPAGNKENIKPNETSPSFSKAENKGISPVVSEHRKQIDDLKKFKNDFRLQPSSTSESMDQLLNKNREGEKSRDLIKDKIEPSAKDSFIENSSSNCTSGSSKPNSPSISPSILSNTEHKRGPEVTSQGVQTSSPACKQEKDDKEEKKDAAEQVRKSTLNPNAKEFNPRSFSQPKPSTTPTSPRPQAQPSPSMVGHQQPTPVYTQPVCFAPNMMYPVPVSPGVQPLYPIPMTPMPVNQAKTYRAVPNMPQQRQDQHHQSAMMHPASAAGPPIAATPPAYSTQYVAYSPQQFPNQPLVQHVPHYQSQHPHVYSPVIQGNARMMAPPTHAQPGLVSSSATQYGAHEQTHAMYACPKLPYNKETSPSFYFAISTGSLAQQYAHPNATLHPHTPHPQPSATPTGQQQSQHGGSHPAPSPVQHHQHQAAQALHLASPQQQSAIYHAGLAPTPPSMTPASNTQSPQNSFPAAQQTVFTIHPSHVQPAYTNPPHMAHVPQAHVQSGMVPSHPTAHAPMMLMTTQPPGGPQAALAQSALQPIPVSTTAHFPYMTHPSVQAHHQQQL
Format: functional
In the case of `COC(=O)C1=NN(c2ccc(OC)cc2)C2C(=O)N(c3ccccc3OC)C(=O)C12` (stereo not given), the Potency was “inactive”. With `Cc1cc(NC(=O)/C(C#N)=C/c2ccc(-c3ccc(SC(F)F)cc3)o2)n(-c2ccccc2)n1` the Potency was “inactive”. In the case of `Cc1cccn2cc(-c3cc4ccccc4oc3=O)nc12`, the Potency was “inactive”. `Cc1c(Cc2ccccc2)sc(/N=C/c2c(O)ccc3ccccc23)c1C(N)=O` was tested, and the Potency was “inactive”. For `CCN1CCN(c2cc(C)c3cc(NC(=O)c4cccc(OC)c4)ccc3n2)CC1`, the Potency was “inactive”. `CCCCCCCCN1C(=O)[C@H](CC(=O)NCC2CCCCC2)C[C@@]2(C(=O)OC)CCCCC=C12` was tested, and the Potency was 25.1 µM (active). For `Fc1ccc(-n2cc(-c3ccccc3)c3c(S)ncnc32)cc1`, the Potency was 39.8 µM (active). For `CS(=O)(=O)c1sc2nc(-c3ccccc3)cc(-c3ccccc3)c2c1N`, the Potency was “inactive”. With `Cc1nc(CS(=O)(=O)c2ccccn2)sc1C(=O)NNC(=O)c1ccccc1` the Potency was “inactive”. For `NC(=O)c1cccc2cc3ccccc3cc12`, the Potency was “inactive”. For `CCCCN(C)S(=O)(=O)c1ccc(C(=O)Nc2sc3c(c2C(=O)OCC)CCN(C(C)C)C3)cc1`, the Potency was “inactive”. In the case of `O=S(=O)(Nc1nc2ccccc2nc1Cl)c1ccc(Cl)cc1`, the Potency was “inactive”. In the case of `Cc1ccccc1/C=C/c1nc(O)c2ccccc2n1`, the Potency was 31.6 µM (active). For `CCOC(=O)c1s/c(=N\C(=O)/C=C/c2cccs2)n(C)c1C`, the Potency was “inactive”. With `OC[C@@H]1[C@@H](c2ccc(Cl)cc2)C(c2ccccc2)=NN1c1ccccc1` the Potency was “inactive”. `O=C1c2cccc3c(O)ccc(c23)C(=O)N1c1ccc(Cl)cc1` was tested, and the Potency was “inactive”. With `CC1CN(Cc2cnc(Cl)s2)CC(C)O1` (stereo not given) the Potency was “inactive”. With `COC(=O)[C@@H]1C[C@]2(OC(=O)c3ccccc3)C=CC(=O)C[C@@H]2N1C(=O)OCc1ccccc1` the Potency was 25.1 µM (active). For `O=C(Nc1ccc(S(=O)(=O)Nc2cnc3ccccc3n2)cc1)c1ccc([N+](=O)[O-])cc1Cl`, the Potency was “inactive”. `CCN/N=C(\Cc1nc2ccccc2[nH]1)c1ccccc1` was tested, and the Potency was “inactive”. For `O=c1c2cc(NC(=S)N3CCC(N4CCCCC4)CC3)ccc2nc2n1CCCCC2`, the Potency was “inactive”. With `COc1ccccc1C(=O)N(Cc1cc2cc3c(cc2nc1N(C)C)OCO3)CC1CCCO1` (stereo not given) the Potency was “inactive”. `CC1=CC2=NC(=O)/C(=C/c3coc4ccc(Cl)cc4c3=O)C(=N)N2O1` was tested, and the Potency was “inactive”. `COc1cc(C(CCN2CCCC(C)C2)c2c(OC)cc(OC)c3c(-c4ccccc4)cc(=O)oc23)cc(OC)c1OC` (stereo not given) was tested, and the Potency was 31.6 µM (active). `COc1cc2nc(N3CCN(c4cc(C)ccc4C)CC3)nc(N)c2cc1OC` was tested, and the Potency was 39.8 µM (active). With `Cc1cccc(OC(=O)c2ccc3c(=O)n4c(nc3c2)CCC4)c1` the Potency was “inactive”. `CCOc1ccc(NC(=O)COc2ccc(C(=O)NCCc3ccccc3)cc2)cc1` was tested, and the Potency was “inactive”. `COCCCn1c(=N)c(C(=O)NCc2ccco2)cc2c(=O)n3ccccc3nc21` was tested, and the Potency was “inactive”. `NC(=O)c1ccc(Oc2ccc(Cl)cc2)c([N+](=O)[O-])c1` was tested, and the Potency was “inactive”. With `CC=Cc1cc2c(c(=O)o1)C(=O)C(O)C(C)O2` (stereo not given) the Potency was 29.9 µM (active). In the case of `CCN(CC)S(=O)(=O)c1cccc(-c2nnc(SCC(N)=O)n2C)c1`, the Potency was “inactive”. `O=C(CSc1cccc[n+]1[O-])c1cc(Cl)ccc1Cl` was tested, and the Potency was 3.77 µM (active). For `CCCCCN1C(C(=O)c2ccccc2)=C(NC(=O)c2ccc(OC)c(OC)c2)c2ccccc2S1(=O)=O`, the Potency was “inactive”. In the case of `CC(C)C[C@H](N)c1nnc(S(=O)(=O)Cc2ccc(F)cc2)o1`, the Potency was 31.6 µM (active). In the case of `Cc1ccc(SC2=C(Sc3ccc(C)cc3)C(=O)c3ccccc3C2=O)cc1`, the Potency was “inactive”. For `Cc1ccc(-c2nc(C[S+]([O-])CC(=O)NCCN3CCCCCC3)c(C)o2)cc1` (stereo not given), the Potency was “inactive”. With `N#C/C(=C\c1ccncc1)c1nc2c(s1)CCCC2` the Potency was “inactive”. In the case of `COc1ccc2nc(NCCN=C(S)NCCCN3CCOCC3)c(C#N)cc2c1`, the Potency was “inactive”. `Cc1ccc2nc(O)c(C3C(C#N)=C(N)Oc4c3ccc3cccnc43)cc2c1` (stereo not given) was tested, and the Potency was 22.4 µM (active). `COc1cc(OC)c(NC(C)C(=O)NCc2ccccc2)cc1Cl` (stereo not given) was tested, and the Potency was “inactive”. `CC(=O)/C=C/n1c(=S)oc2ccccc21` was tested, and the Potency was 9.47 µM (active). With `O=C1CC(c2cccc(Br)c2)C2=C(COC2=O)N1` (stereo not given) the Potency was “inactive”. For `COc1ccccc1C(=O)NCCC(=O)N1CCN(S(=O)(=O)c2cccc(Cl)c2)CC1`, the Potency was “inactive”. With `O=C(CCN1CCc2ccccc2C(O)(c2ccccc2)C1)c1ccc2c(c1)OCCO2` (stereo not given) the Potency was 39.8 µM (active). In the case of `CC(C)(C)c1cc(NC(=O)COC(=O)c2ccccc2)n(-c2ccccc2)n1`, the Potency was “inactive”. With `COC(=O)Cn1c2ccccc2c2nc3ccccc3nc21` the Potency was “inactive”. `O=[N+]([O-])c1ccc(N/N=C/c2ccc(OCc3cccc4ccccc34)cc2)nc1` was tested, and the Potency was “inactive”. `COc1ccc(Nc2ccnc(Nc3ccc(OC)cc3)n2)cc1` was tested, and the Potency was “inactive”. `CCOC(=O)C1=C(C)N=c2s/c(=C/c3ccc(OCC(=O)O)cc3)c(=O)n2C1c1ccc(OC)cc1OC` (stereo not given) was tested, and the Potency was “inactive”. With `CCn1nc(NC(=O)Cc2ccc(OC)cc2)c2cc3cccc(C)c3nc21` the Potency was “inactive”.
